The target in experiment [1] is Glucocorticoid receptor (Homo sapiens) (UniProt P04150). Nature of the experiment: qHTS assay for small molecule agonists of glucocorticoid receptor signaling (AID 588532; active means well fitted curve in the direction sought with a large enough effect in the signal ratio, with a control signal flat; the % refers to the signal ratio;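 further: 100% = dexamethasone at 0.1 µM and 0% = DMSO only wells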). The conditions noted are these: HeLa MMTV-bla, beta-lactamase ratio, agonist, 18 h; stronger effect = higher value; percent of dexamethasone control, DMSO zero. An outline of the steps: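 Cells were plated and rested 3-5 h at 37 C, compounds were added in titration and incubated 18 h, then CCF4 substrate was loaded for 2 h at RT before reading blue/green fluorescence. EC50 came from Hill-equation fitting.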

The nature of experiment [2]: qHTS assay for small molecule antagonists of peroxisome proliferator-activated receptor delta signaling (AID 588535; active means well fitted inhibition curve with a large enough effect in the signal ratio, with a control signal flat, not every such curve was filed as active; the % refers to the signal ratio;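 on max response: cells co-treated with a PPAR-delta agonist as stimulator during compound exposure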). The settings on record: HEK293T PPARd-UAS-bla, beta-lactamase FRET ratio, 18 h; 460 nm channel. An outline of the steps:
(§1)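 Beta-lactamase reporter read-out (405 nm excitation, 460/530 nm emission) after CCF4 loading for 2 hrs at RT. HEK293T PPAR-delta-UAS-bla cells, 2% charcoal/dextran FBS, compounds for 18 hrs at 37 C. Hill fit gave IC50 and efficacy.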
(Quantitative high-throughput screening tests each substance at several concentrations.)

In experiment [3] the target is Peroxisome proliferator-activated receptor delta (Homo sapiens) (UniProt Q03181). The description is as above. In short, it runs like this: as §1
For experiment [4], the target named is Vitamin D3 receptor (Homo sapiens) (UniProt P11473). Nature of the experiment: qHTS assay for small molecule antagonists of vitamin D receptor signaling (AID 588541).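 Further: receptor activated by calcitriol during compound treatment; series mostly up to about 77 µM; on the % scale 0 is the no-effect control and ±100 the full control effect.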 An outline of the steps:
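VDR-UAS-bla HEK293T cells in 2% charcoal-stripped FBS were stimulated with 1-alpha,25-dihydroxyvitamin D3 (3 nM final) plus compound for 16 h at 37 C. The beta-lactamase CCF4 readout was normalized to 50 nM agonist and DMSO, and Hill fits gave IC50.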

For experiment [5] the target is unchanged. Nature of the experiment: qHTS assay for small molecule agonists of vitamin D receptor signaling (AID 588543).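 Further: 0% = DMSO basal and 100% = reference agonist control.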 In short, it runs like this:
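Measured: β-lactamase reporter activity (CCF4, 405 nm excitation, 460/530 nm emission) in HEK293T VDR-UAS-bla cells after 16 h compound exposure at 37 °C. Normalization against 50 nM 1α,25-dihydroxyvitamin D3 and DMSO; Hill-fit EC50.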

The nature of experiment [6]: qHTS assay for small molecule agonists of retinoid X receptor alpha signaling (AID 588544).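 On activation: 0% = DMSO basal wells and 100% = reference agonist.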 The conditions noted are these: HEK293T RXRa-UAS-bla, beta-lactamase reporter, 18 h; 530 nm emission.
In experiment [7] the target is Thyroid hormone receptor beta (Homo sapiens) (UniProt P10828). Nature of the experiment: qHTS assay for small molecule agonists of thyroid hormone receptor beta signaling (AID 588545).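 Further: 0% = DMSO only and 100% = 10 nM T3.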 An outline of the steps: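 Compounds were tested as agonists in TR-UAS-bla-GripTite HEK 293 cells. After 18 hrs at 37 C, CCF4 substrate was added and fluorescence read after 2 hrs at room temperature.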

A short description of experiment [8]: qHTS assay for small molecule antagonists of retinoid X receptor alpha signaling (AID 588546; active means well fitted inhibition curve with a large enough effect in the signal ratio, with a control signal flat, not every such curve was filed as active; the % refers to the signal ratio;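 further: cells stimulated with 9-cis-retinoic acid as agonist; on the % scale 0 is the no-effect control and ±100 the full control effect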). The settings on record: HEK293T RXRa-UAS-bla, beta-lactamase ratio, antagonist mode; measured here: W530 green channel, cytotoxicity proxy. An outline of the steps: (§2)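 Beta-lactamase reporter inhibition, read as CCF4 fluorescence ratio (ex 405, em 460/530 nm) after 2 h at RT. HEK293T UAS-bla cells, 2500/well, were stimulated with 9-cis-RA at 500 or 100 nM final alongside test compound for 18 h at 37 C.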

The target of experiment [9] is Retinoic acid receptor RXR-alpha (Homo sapiens) (UniProt P19793). The description is as above. The settings on record: HEK293T RXRa-UAS-bla, beta-lactamase ratio, antagonist mode. In short, it runs like this: as §2
The target of experiment [10] is Thyroid hormone receptor beta (Homo sapiens) (UniProt P10828). The experiment is described as follows: qHTS assay for small molecule antagonists of thyroid hormone receptor beta signaling (AID 588547; active means well fitted inhibition curve with a large enough effect in the signal ratio, with a control signal flat, not every such curve was filed as active; the % refers to the signal ratio;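 further: cells stimulated with 0.4 nM T3 agonist during compound exposure; series mostly up to about 77 µM; on the % scale 0 is the no-effect control and ±100 the full control effect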). The conditions noted are these: TR-UAS-bla HEK293, beta-lactamase ratio, antagonist mode, 18 h. An outline of the steps:
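TR-UAS-bla GripTite HEK293 cells in 2% charcoal/dextran FBS medium; compounds 0.59 nM to 92 uM with T3 at 0.4nM final, 18 h at 37 C. Beta-lactamase read by CCF4 fluorescence (460/530 nm); Hill fits gave IC50 and efficacy.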

Experiment [11] concerns the target Glucocorticoid receptor (Homo sapiens) (UniProt P04150). The experiment is described as follows: qHTS assay for small molecule antagonists of glucocorticoid receptor signaling (AID 588533; active means well fitted inhibition curve with a large enough effect in the signal ratio, with a control signal flat, not every such curve was filed as active; the % refers to the signal ratio; further: on the % scale 0 is the no-effect control and ±100 the full control effect). An outline of the steps:
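Antagonist-mode qHTS: compound titrations added to GRE-bla HeLa cells, then dexamethasone 2 nM final; 18 h, 37 C. CCF4 FRET fluorescence normalized to dexamethasone and DMSO; IC50 from Hill fit.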

Experiment [12] deals with Peroxisome proliferator-activated receptor gamma (Homo sapiens) (UniProt P37231). Nature of the experiment: qHTS assay for small molecule agonists of peroxisome proliferator-activated receptor gamma signaling (AID 588536; active means well fitted curve in the direction sought with a large enough effect in the signal ratio, with a control signal flat, not every such curve was filed as active; the % refers to the signal ratio;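 further: 0% = DMSO basal wells and 100% = rosiglitazone at 2 µM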). An outline of the steps:
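Beta-lactamase reporter read-out: CCF4 fluorescence (ex 405, em 460/530 nm) after 2 h at RT. HEK293 GeneBLAzer cells were treated for 16 h at 37 C. Hill fits gave EC50 and efficacy versus 2 uM rosiglitazone (100%) and DMSO (0%).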

Experiment [13] addresses Retinoic acid receptor RXR-alpha (Homo sapiens) (UniProt P19793). The experiment is described as follows: qHTS assay for small molecule agonists of retinoid X receptor alpha signaling (AID 588544).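 On activation: 0% = DMSO basal wells and 100% = reference agonist.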
In experiment [14] the target is Voltage-gated inwardly rectifying potassium channel KCNH2 (Homo sapiens) (UniProt Q12809). The experiment is described as follows: qHTS Assay for Small Molecule Inhibitors of the Human hERG Channel Activity (AID 588834; active means well fitted inhibition curve with a large enough effect;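 further: top concentration of the series differs between compounds; on the % scale 0 is the no-effect control and ±100 the full control effect; lower thallium flux fluorescence means stronger hERG block; nearly all actives have a fitted effect of over 50% in size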). In short, it runs like this: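 Homogeneous FluxOR thallium flux assay using hERG-expressing U2OS cells (BacMam). Compound treatment about 10 minutes preceded stimulation; reduced fluorescence taken as channel block.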

Experiment [15] in a line: qHTS assay for small molecule agonists of the antioxidant response element (ARE) signaling pathway (AID 651741; active means well fitted activation curve with a large enough effect in the signal ratio; the % refers to the signal ratio; further: % of control where 0% means no effect). An outline of the steps:
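HepG2 ARE-bla reporter cells, 2,000/well; 5 h settle at 37 C/5% CO2; compound pin transfer (23 nL, DMSO); 16 h at 37 C; LiveBLAzer B/G FRET substrate, 2 h RT; fluorescence intensity read.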

A short description of experiment [16]: qHTS assay for small molecule activators of the p53 signaling pathway (AID 651743; active means well fitted activation curve with a large enough effect in the signal ratio, not every such curve was filed as active; the % refers to the signal ratio; further: series mostly up to about 92 µM; % of control where 0% means no effect). The conditions noted are these: HCT-116 p53RE-bla, beta-lactamase FRET ratio, 16 h; stronger effect = higher value. An outline of the steps:
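Reporter: beta-lactamase driven by p53 response elements, stably integrated in HCT-116 cells. Cells seeded at 4,000/well, 5 h preincubation, compound (DMSO) 16 h at 37 C; B/G FRET substrate 2 h RT; fluorescence intensity read.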

Experiment [17] in a line: qHTS assay for small molecule activators of the nuclear factor-kappa B (NF-kB) signaling pathway (AID 651749; active means well fitted activation curve with a large enough effect in the signal ratio; the % refers to the signal ratio; further: series mostly up to about 77 µM; % of control where 0% means no effect). The conditions noted are these: NF-kB-bla ME-180 cells, beta-lactamase FRET ratio, 16 h; stronger effect = higher value. An outline of the steps: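 NF-kB-bla ME-180 cells, 2,000/well; 23 nL compound or DMSO pinned; 16 hr, 37C/5% CO2; beta-lactamase FRET read-out.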
The target of experiment [18] is Peroxisome proliferator-activated receptor gamma (Homo sapiens) (UniProt P37231). The experiment is described as follows: qHTS assay for small molecule antagonists of peroxisome proliferator-activated receptor gamma signaling (AID 588537; active means well fitted inhibition curve with a large enough effect in the signal ratio, with a control signal flat, not every such curve was filed as active; the % refers to the signal ratio;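 further: reporter cells co-stimulated with 50 nM rosiglitazone agonist during compound treatment; % of control where 0% means no effect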). In short, it runs like this: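 Read-out: CCF4 fluorescence (ex 405, em 460/530 nm) after 2 h at RT. Cells were HEK293 carrying a UAS-bla reporter and treated 16 h at 37 C with compound plus rosiglitazone (50 nM final). Normalized to rosiglitazone and DMSO.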

The structures appear in SMILES notation. Inconclusive results are not listed. Activity calls are given as the source filed them. Unless noted, the call rests on the fitted dose curve.

Chain of Peroxisome proliferator-activated receptor gamma (Homo sapiens) (P37231 whole entry, looked up): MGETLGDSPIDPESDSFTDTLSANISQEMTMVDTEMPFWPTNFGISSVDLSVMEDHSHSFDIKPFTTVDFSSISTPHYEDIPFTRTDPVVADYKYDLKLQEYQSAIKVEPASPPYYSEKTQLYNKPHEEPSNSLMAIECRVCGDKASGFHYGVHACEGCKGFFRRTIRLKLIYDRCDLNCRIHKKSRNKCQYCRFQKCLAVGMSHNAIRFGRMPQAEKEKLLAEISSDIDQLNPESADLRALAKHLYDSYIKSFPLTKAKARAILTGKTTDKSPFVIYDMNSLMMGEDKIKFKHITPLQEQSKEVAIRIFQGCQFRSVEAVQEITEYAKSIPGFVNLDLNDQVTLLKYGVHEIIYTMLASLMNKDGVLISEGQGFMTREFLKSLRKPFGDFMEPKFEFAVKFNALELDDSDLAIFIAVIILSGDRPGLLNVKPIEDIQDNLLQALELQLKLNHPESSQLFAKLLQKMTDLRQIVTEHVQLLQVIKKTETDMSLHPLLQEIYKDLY
Chain of Voltage-gated inwardly rectifying potassium channel KCNH2 (Homo sapiens) (Q12809 whole entry, looked up): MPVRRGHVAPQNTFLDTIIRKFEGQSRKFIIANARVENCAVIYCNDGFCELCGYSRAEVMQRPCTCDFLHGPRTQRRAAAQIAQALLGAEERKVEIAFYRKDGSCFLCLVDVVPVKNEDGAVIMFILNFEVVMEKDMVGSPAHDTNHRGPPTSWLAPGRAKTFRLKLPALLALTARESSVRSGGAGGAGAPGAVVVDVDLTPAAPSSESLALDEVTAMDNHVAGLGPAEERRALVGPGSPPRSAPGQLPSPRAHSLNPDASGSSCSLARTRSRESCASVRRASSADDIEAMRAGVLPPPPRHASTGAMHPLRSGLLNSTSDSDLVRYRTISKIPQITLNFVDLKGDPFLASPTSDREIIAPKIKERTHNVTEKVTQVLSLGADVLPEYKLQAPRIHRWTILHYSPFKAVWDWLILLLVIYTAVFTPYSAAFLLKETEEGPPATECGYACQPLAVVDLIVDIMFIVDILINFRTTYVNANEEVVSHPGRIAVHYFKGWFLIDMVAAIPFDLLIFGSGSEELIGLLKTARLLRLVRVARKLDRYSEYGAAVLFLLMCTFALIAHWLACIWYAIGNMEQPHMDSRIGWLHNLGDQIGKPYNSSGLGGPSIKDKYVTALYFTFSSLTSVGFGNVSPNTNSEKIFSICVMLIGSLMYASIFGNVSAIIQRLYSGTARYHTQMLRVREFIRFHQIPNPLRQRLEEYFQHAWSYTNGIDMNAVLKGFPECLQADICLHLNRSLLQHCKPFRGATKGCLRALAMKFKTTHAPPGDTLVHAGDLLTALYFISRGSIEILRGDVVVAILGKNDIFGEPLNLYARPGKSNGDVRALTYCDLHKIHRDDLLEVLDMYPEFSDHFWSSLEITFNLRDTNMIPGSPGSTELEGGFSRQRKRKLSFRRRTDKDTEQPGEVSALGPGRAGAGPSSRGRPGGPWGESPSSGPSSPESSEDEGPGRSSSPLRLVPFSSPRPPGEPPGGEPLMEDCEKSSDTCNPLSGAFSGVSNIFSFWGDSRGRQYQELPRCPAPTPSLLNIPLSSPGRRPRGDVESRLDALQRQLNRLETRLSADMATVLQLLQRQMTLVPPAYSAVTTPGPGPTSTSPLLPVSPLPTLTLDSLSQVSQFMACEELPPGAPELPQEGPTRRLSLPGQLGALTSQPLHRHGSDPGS
Chain of Glucocorticoid receptor (Homo sapiens) (P04150 whole entry, looked up): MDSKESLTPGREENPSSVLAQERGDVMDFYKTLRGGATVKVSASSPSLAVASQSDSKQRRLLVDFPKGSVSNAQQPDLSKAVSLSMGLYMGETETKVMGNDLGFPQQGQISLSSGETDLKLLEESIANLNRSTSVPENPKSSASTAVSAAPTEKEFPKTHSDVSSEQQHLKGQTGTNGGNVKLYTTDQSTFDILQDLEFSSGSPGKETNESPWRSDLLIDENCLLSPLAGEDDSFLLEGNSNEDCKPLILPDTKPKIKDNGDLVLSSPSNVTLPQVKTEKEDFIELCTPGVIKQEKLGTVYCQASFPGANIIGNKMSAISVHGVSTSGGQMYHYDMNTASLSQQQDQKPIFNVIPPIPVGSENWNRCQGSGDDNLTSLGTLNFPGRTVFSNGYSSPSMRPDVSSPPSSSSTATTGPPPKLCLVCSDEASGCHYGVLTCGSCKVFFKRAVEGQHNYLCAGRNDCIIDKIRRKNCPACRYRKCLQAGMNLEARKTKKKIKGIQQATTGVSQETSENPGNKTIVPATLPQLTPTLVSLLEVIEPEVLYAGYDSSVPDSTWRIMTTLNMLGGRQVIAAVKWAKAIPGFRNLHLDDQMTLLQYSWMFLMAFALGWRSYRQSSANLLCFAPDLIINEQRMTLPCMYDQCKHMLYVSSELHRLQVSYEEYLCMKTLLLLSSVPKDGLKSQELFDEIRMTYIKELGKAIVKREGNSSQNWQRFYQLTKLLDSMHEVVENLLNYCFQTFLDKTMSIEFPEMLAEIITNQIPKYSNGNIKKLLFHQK
Chain of Thyroid hormone receptor beta (Homo sapiens) (P10828 whole entry, looked up): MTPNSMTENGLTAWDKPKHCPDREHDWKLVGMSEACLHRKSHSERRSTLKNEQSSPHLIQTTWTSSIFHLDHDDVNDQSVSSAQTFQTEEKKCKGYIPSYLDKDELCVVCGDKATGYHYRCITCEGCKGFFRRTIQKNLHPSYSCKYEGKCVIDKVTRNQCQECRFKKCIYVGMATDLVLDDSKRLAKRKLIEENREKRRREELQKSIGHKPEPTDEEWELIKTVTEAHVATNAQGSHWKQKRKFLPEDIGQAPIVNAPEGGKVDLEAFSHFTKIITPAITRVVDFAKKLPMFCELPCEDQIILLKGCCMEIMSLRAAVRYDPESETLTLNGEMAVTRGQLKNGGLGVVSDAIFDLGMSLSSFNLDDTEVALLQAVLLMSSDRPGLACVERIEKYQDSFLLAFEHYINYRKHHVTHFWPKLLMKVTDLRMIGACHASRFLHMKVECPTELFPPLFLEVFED
Chain of Retinoic acid receptor RXR-alpha (Homo sapiens) (P19793 whole entry, looked up): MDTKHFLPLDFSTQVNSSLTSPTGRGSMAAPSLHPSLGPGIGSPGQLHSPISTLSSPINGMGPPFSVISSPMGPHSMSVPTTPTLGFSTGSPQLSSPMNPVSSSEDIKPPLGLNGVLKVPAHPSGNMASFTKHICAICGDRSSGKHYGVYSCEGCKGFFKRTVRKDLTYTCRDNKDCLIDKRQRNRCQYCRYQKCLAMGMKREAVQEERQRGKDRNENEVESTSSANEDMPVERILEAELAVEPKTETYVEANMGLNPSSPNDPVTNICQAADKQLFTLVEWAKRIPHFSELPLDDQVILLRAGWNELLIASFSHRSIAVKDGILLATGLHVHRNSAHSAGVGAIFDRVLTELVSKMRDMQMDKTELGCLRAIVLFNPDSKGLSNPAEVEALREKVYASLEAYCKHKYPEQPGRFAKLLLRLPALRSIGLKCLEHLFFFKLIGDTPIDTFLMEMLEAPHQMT
Chain of Peroxisome proliferator-activated receptor delta (Homo sapiens) (Q03181 whole entry, looked up): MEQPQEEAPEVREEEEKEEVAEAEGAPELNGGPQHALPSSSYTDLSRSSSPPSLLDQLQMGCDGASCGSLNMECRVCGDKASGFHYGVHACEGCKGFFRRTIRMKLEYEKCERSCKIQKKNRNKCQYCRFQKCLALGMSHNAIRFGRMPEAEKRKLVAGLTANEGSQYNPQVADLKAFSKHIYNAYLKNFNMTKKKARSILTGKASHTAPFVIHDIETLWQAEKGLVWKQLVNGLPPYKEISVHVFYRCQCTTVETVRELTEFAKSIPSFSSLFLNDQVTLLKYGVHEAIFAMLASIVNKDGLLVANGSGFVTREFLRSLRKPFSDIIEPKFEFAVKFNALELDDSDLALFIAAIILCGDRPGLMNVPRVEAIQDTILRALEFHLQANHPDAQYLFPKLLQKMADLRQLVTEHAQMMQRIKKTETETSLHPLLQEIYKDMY
Chain of Vitamin D3 receptor (Homo sapiens) (P11473 whole entry, looked up): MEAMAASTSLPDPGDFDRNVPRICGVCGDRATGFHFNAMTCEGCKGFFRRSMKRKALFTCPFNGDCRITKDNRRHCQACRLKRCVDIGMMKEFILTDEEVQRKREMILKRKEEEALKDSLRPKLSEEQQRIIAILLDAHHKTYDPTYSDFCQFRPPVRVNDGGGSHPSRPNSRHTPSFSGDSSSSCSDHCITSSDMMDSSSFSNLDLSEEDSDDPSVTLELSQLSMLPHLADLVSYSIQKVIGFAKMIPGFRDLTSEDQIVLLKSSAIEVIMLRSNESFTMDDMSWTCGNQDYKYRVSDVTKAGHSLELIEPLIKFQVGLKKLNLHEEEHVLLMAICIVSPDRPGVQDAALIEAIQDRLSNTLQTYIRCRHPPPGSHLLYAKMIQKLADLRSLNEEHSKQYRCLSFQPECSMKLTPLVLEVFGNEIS

In the case of `CC(C)(C)c1ccc(OCC2CO2)cc1` (stereo not drawn), the activation in experiment [1] was -4.85% (inactive). Besides, the max response in experiment [2] is 18.6%; in [6] it was -13.4%; in experiment [8], -2.99%; in [9], 11.5% (inactive). The Potency entry in [3] is “inactive”. The result in experiment [4], in experiment [5] and in [7] was inactive. For the same compound, in [10], the activity change % (negative = inhibition) was 5.82% (inactive).

On to `CC(=O)c1cc(C)oc1C`, for which the result in experiment [11], in [12], in experiment [4], in experiment [5], in experiment [13] and in experiment [7] was inactive. Moreover, the max response in experiment [2] is -4.12%; in [6], -2.61%; in experiment [8], 4.07%; in experiment [9], 0.525% (inactive). The Potency result in experiment [3], in experiment [14] and in [15] was “inactive” each time. In experiment [10], the activity change % (negative = inhibition) is -4.91% (inactive). Moreover, the activation in experiment [16] is -2.3% (inactive); in experiment [17], -0.373% (inactive).

As for `Fc1ccccc1`, the activation in experiment [1] was 1.06% (inactive); in experiment [17], 0.343% (inactive). The max response in experiment [2] was 0.384%; in experiment [6], -11.1%; in experiment [8], -11.6%; in [9] it was -5.23% (inactive). In addition, the Potency result in experiment [3], in experiment [14] and in experiment [15] was “inactive” throughout. In addition, the result in experiment [4], in experiment [13] and in [7] was inactive. Further, the activity change % (negative = inhibition) in experiment [10] was -5.64% (inactive).

With `Cc1ccc(Br)cc1`, the call in [11], in [12], in experiment [18], in experiment [4], in experiment [5] and in experiment [13] was inactive. The compound was classed as inactive in experiment [7]. Further, the max response was 4.44% in [2], 5.91% in experiment [6], 1.18% in experiment [8] and -0.837% (inactive) in experiment [9]. Moreover, the Potency result in experiment [3] and in [15] was “inactive” each time. Besides, the activity change % (negative = inhibition) in experiment [10] was -9.28% (inactive).

As for `CCOC(=O)OCC`, the activation was -5.65% (inactive) in experiment [1] and -0.0369% (inactive) in [17]. The result in experiment [12], in experiment [18], in experiment [4], in [5], in experiment [13] and in experiment [7] was inactive. Further, the values for the max response in [6], in experiment [8] and in experiment [9] were -14.7%, 10.9% and -0.211% (inactive), respectively. The activity change % (negative = inhibition) in experiment [10] was 5.41% (inactive). For the same compound, the Potency result in experiment [14] and in experiment [15] was “inactive” throughout.

For `O=CNc1ccccc1`, in [1], the activation is -0.553% (inactive). The outcome in [12], in experiment [18], in [4], in experiment [5], in experiment [13] and in experiment [7] was inactive. The max response in experiment [6] is -8.25%; in experiment [8], 2.83%; in [9], 1.7% (inactive). The Potency entry in experiment [14] is “inactive”.

For the compound `O=Cc1ccc(C(=O)O)cc1`, the figures for the activation in experiment [1] and in experiment [16] were 3.49% (inactive) and -2.17% (inactive), respectively. The compound was called inactive in [12] and in experiment [7]. In addition, the values for the max response in [6], in experiment [8] and in [9] were 15.4%, -11.2% and 34.5% (inactive), respectively. Besides, the activity change % (negative = inhibition) in experiment [10] is 7.45% (inactive).

For `Cc1ccc(Cl)cc1`, the activation in [1] was -1.4% (inactive); in [16], -2.72% (inactive). The max response is -18% in experiment [2], 0.942% in experiment [6], -3.57% in [8] and 8.67% (inactive) in [9]. Also, the Potency result in [3], in experiment [14] and in experiment [15] was “inactive” each time. Besides, the outcome in [12], in experiment [4] and in experiment [5] was inactive.

These data come from PubChem BioAssay (NCATS).
